Assay [1] in a line: BSK_BT_PBMCCytotoxicity: PBMC Cytotoxicity Assessment in the BioMAP Diversity Plus: BT Assay (AID 2284225).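 Further: PBMC viability measured by Alamar Blue dye reduction fluorescence.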 The following applies: primary human B cells with PBMC. In outline: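 PBMC (75,000/well) pretreated with compound 1 h, then activated with SEB and TSST-1 (20 ng/mL each final), incubated 90 h; Alamar Blue added 6 h, fluorescence read at 546/580 nm. Fitted relative to DMSO.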

Read-out in assay [2]: Secreted IgG (sIgG), gene 3500
Put plainly: BSK_BT_sIgG: BioMAP Diversity Plus: BT Assay for Secreted IgG (sIgG) Biomarker Activity (AID 2284226). Conditions: primary human B cells with PBMC. The essentials: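 Read-out: ELISA for secreted IgG after 24 h of chemical exposure in a B cell plus PBMC co-culture. Values reflect upward-direction fitting against DMSO negative controls.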

A short description of assay [3]: BSK_BT_Bcell_Proliferation: Viability Assessment in the BioMAP Diversity Plus: BT Assay for B cell Proliferation (AID 2284227). Conditions: primary human B cells with PBMC. In outline:
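Human B cells co-cultured with PBMC were dosed with test chemicals and relative cell number was quantified by SRB staining at 72 h. Cells were fixed in 10% TCA, stained with 0.1% SRB and read at 560 nm. Activity was fitted in the positive direction against DMSO.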

Read-out in assay [4]: Interleukin 6 (IL6), IL6 (gene 3569)
The assay is described as follows: BSK_BT_xIL6: BioMAP Diversity Plus: BT Assay for Interleukin 6 (IL6) Biomarker Activity (AID 2284228). Conditions: primary human B cells with PBMC. In outline: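 Readout: secreted IL-6 via Luminex xMAP multiplex, 24 h post-dosing. System: primary human B cells co-cultured with PBMC. Signal change scored relative to DMSO vehicle, positive fitting direction.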

Read-out in assay [5]: Interleukin 17A (IL17A), IL17A (gene 3605)
The assay is described as follows: BSK_BT_xIL17A: BioMAP Diversity Plus: BT Assay for Interleukin 17A (IL17A) Biomarker Activity (AID 2284229). Conditions: primary human B cells with PBMC. In outline: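 Luminex xMAP readout of secreted IL-17A; human B cell + PBMC co-culture; 24 h post-dose; positive-direction fit vs DMSO negative control.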

Read-out in assay [6]: Tumor necrosis factor (Homo sapiens) (UniProt P01375)
Put plainly: BSK_BT_xTNFa: BioMAP Diversity Plus: BT Assay for Tumor necrosis factor alpha (TNF-alpha) Biomarker Activity (AID 2284230). The following applies: primary human B cells with PBMC. In outline: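 B cells with PBMC in co-culture, dosed and sampled at 24 h; secreted TNF-alpha measured by Luminex xMAP bead assay. Activity fitted in the gain direction against DMSO as negative control and baseline.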

Read-out in assay [7]: Vascular cell adhesion molecule 1 (VCAM1), VCAM1 (gene 7412)
Put plainly: BSK_MyoF_VCAM1: BioMAP Diversity Plus: MyoF Assay for Vascular cell adhesion molecule 1 (VCAM1) Biomarker Activity (AID 2284231). Conditions: primary human lung fibroblasts. The essentials:
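MyoF system, lung fibroblasts; 24 h post-dose; VCAM-1 by ELISA; gain-of-signal fit vs DMSO baseline.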

The structures appear in SMILES notation. Active and inactive are the calls of the source. How the source made its calls: active means hit-call score of the fitted dose curve at least 0.9, where 1 is the maximum; inactive means score below 0.9.

A word on the AC50: it is the midpoint of the concentration-response curve, whichever way the signal moves.

Sequence of Tumor necrosis factor (Homo sapiens) (P01375 whole entry, looked up): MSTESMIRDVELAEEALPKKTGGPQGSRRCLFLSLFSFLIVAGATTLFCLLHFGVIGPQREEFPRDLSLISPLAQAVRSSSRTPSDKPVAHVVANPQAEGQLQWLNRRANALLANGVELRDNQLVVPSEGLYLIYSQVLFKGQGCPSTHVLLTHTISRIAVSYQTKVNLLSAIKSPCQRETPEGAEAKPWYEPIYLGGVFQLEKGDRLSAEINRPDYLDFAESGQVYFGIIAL

Turning to `c1ccc2c(c1)sc1ccccc12`, the outcome in assay [1], in assay [2], in assay [3], in assay [4], in assay [5] and in assay [6] was inactive. In addition, the result in assay [7] was inactive.

Consider `CC(C)Nc1ccc(Nc2ccccc2)cc1`, for which the AC50 is 2.89 µM (active) in assay [1]; 2.73 µM (active) in assay [2]; 2.3 µM (active) in assay [3]; 4.22 µM (active) in assay [4]; 3.17 µM (active) in assay [5]; 5 µM (active) in assay [6]. The AC50 in assay [7] was 20 µM (active).

As to `CCOP(=S)(OCC)SCn1nnc2ccccc2c1=O`, the outcome in assay [1], in assay [3], in assay [4], in assay [5], in assay [6] and in assay [7] was inactive. The AC50 in assay [2] is 20 µM (active).

In the case of `C=CC(=O)OCC(CC)(COC(=O)C=C)COC(=O)C=C`, the half-maximal activity concentration (AC50) was 2.98 µM (active) in assay [1]; 0.516 µM (active) in assay [2]; 2.36 µM (active) in assay [3]; 1.46 µM (active) in assay [4]; 2.18 µM (active) in assay [5]; 2.61 µM (active) in assay [6]. Besides, the AC50 in assay [7] was 2.5 µM (active).

As to `O=S(=O)(F)C(F)(F)C(F)(F)C(F)(F)C(F)(F)C(F)(F)C(F)(F)C(F)(F)C(F)(F)F`, the outcome in assay [1], in assay [2], in assay [3], in assay [4], in assay [5] and in assay [6] was inactive. Further, in assay [7], the result was inactive.

For `O=C(O)C(F)(F)OC(F)(F)C(F)(F)OC(F)(F)C(=O)O`, the outcome in assay [1], in assay [2], in assay [3], in assay [4], in assay [5] and in assay [6] was inactive. The outcome in assay [7] was inactive.

Consider `CCOP(=S)(OCC)SCSc1ccc(Cl)cc1`, for which the result in assay [1], in assay [3], in assay [4], in assay [5], in assay [6] and in assay [7] was inactive. Also, in assay [2], the concentration at half-maximal activity (AC50) is 20 µM (active).

With `Nc1ccc([N+](=O)[O-])cc1Cl`, the outcome in assay [1], in assay [2], in assay [3], in assay [4], in assay [5] and in assay [6] was inactive. Also, in assay [7], the outcome was inactive.

Regarding `CCOP(=S)(S)OCC`, the outcome in assay [1], in assay [3], in assay [4], in assay [5], in assay [6] and in assay [7] was inactive. For the same compound, the AC50 in assay [2] was 4.15 µM (active).

For `OCC(F)(F)OC(F)(F)C(F)(F)OC(F)(F)CO`, the result in assay [1], in assay [2], in assay [3], in assay [4], in assay [5] and in assay [6] was inactive. Besides, the outcome in assay [7] was inactive.

With `CCCCC(CC)COC(=O)c1c(Br)c(Br)c(Br)c(Br)c1C(=O)OCC(CC)CCCC` (stereo unspecified), the outcome in assay [1], in assay [2], in assay [3], in assay [4], in assay [5] and in assay [6] was inactive. For the same compound, the result in assay [7] was inactive.

As for `COC(=O)C(F)(F)C(F)(F)OC(F)(C(F)(F)F)C(F)(F)OC(F)=C(F)F` (stereo unspecified), the result in assay [1], in assay [2], in assay [3], in assay [4], in assay [5] and in assay [6] was inactive. Besides, the result in assay [7] was inactive.

Turning to `CCOP(=S)(NC(C)C)Oc1ccccc1C(=O)OC(C)C` (stereo unspecified), the outcome in assay [1], in assay [3], in assay [5], in assay [6] and in assay [7] was inactive. In addition, the AC50 in assay [2] was 14.2 µM (active); in assay [4] it was 14.3 µM (active).

For `O=S1(=O)OCC2C(CO1)C1(Cl)C(Cl)=C(Cl)C2(Cl)C1(Cl)Cl` (stereo unspecified), the AC50 in assay [1] is 32.9 µM (active); in assay [2] it was 1.55 µM (active); in assay [3], 25.9 µM (active); in assay [4], 33 µM (active); in assay [5], 16.1 µM (active); in assay [6], 31 µM (active). Moreover, the outcome in assay [7] was inactive.

With `N#Cc1c(-c2ccc(Cl)cc2)[nH]c(C(F)(F)F)c1Br`, the AC50 is 2.33 µM (active) in assay [1]; 0.309 µM (active) in assay [2]; 2.37 µM (active) in assay [3]; 0.556 µM (active) in assay [4]; 1.14 µM (active) in assay [5]; 10.8 µM (active) in assay [6]. The AC50 in assay [7] was 0.71 µM (active).

For `N#Cc1cc([N+](=O)[O-])ccc1N`, the outcome in assay [1], in assay [2], in assay [3], in assay [4], in assay [5] and in assay [6] was inactive. Moreover, the result in assay [7] was inactive.

Turning to `CCCCOCCOP(=O)(OCCOCCCC)OCCOCCCC`, the result in assay [1], in assay [2], in assay [3], in assay [4], in assay [5] and in assay [7] was inactive. Also, in assay [6], the AC50 was 0.015 µM (active).

As to `Cc1c([N+](=O)[O-])cc2c(c1[N+](=O)[O-])C(C)(C)CC2(C)C`, the AC50 in assay [1] is 33.2 µM (active); in assay [2], 20 µM (active); in assay [3], 20 µM (active); in assay [6] it was 29.5 µM (active); in assay [7], 6.96 µM (active). For the same compound, the outcome in assay [4] and in assay [5] was inactive.

As to `CC(O)C(F)(F)C(F)(F)F` (stereo unspecified), the result in assay [1], in assay [2], in assay [3], in assay [4], in assay [5] and in assay [6] was inactive. The outcome in assay [7] was inactive.

In the case of `NC(=O)C(F)(F)C(F)(F)F`, the outcome in assay [1], in assay [2], in assay [3], in assay [4], in assay [5] and in assay [6] was inactive. The outcome in assay [7] was inactive.

Turning to `O=P(OCC(Br)CBr)(OCC(Br)CBr)OCC(Br)CBr` (stereo unspecified), the result in assay [1] was inactive. For the same compound, the half-maximal activity concentration (AC50) in assay [2] is 16.9 µM (active); in assay [3] it was 23.9 µM (active); in assay [4] it was 17.4 µM (active); in assay [5], 17.4 µM (active); in assay [6], 33.6 µM (active); in assay [7], 17.4 µM (active).

With `ClC(Cl)=C(c1ccc(Cl)cc1)c1ccccc1Cl`, the AC50 in assay [1] was 37.2 µM (active); in assay [2] it was 29.6 µM (active); in assay [3], 34.4 µM (active); in assay [4], 30 µM (active); in assay [5], 27.3 µM (active); in assay [6], 31.1 µM (active). The AC50 in assay [7] was 5.1 µM (active).

As for `COP(=O)(O)OC`, the result in assay [1], in assay [2], in assay [3], in assay [4], in assay [5] and in assay [6] was inactive. For the same compound, the result in assay [7] was inactive.
